Some test systems named below: HCT-15 colon; HT29 colon; SNB-75 CNS; U251 CNS; PC-3 prostate; SK-MEL-5 melanoma; UACC-62 melanoma; SK-MEL-28 melanoma; SK-MEL-2 melanoma; EKVX NSCLC; SN12C renal; UO-31 renal; TK-10 renal; ACHN renal; CAKI-1 renal; A498 renal; CCRF-CEM leukemia; MOLT-4 leukemia; LOX IMVI melanoma; SNB-19 CNS.
What all share (experiment): NCI-60 one-dose screen, 48 h (100 = growth as untreated, 0 = no growth, -100 = all killed)
Common to all, as to conditions: 10 µM unless noted

The panel holds about 83,000 compounds, 20% with a hit somewhere; the sample as a whole holds those more often.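 48-hour exposure, single concentration, 96-well plates; percent growth endpoint where 0 means no net growth. Active: below 10.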 Values without a mark were called inactive. Calls of active or inactive are those of the source.

As to `Cc1cc2cc3cc(C)c(N(C)C)cc3[n+](C)c2cc1N(C)C`, the growth in the experiment with HCT-15 colon was 65.6%; in the experiment with HT29 colon, 16.6%; with SNB-75 CNS it was 35.4%; in the experiment on U251 CNS, 12.3%; in the experiment on PC-3 prostate it was 4.2% (active); in the experiment on SK-MEL-5 melanoma, 42.1%. For the same molecule, the growth with UACC-62 melanoma was 56%; in the experiment with SK-MEL-28 melanoma it was 39.6%; in the experiment with SK-MEL-2 melanoma it was -22% (active); with EKVX NSCLC it was 52%; in the experiment with SN12C renal, 10.7%; in the experiment with UO-31 renal, 62.1%. The growth in the experiment on TK-10 renal is -17.4% (active); in the experiment on ACHN renal, 43.8%; in the experiment on CAKI-1 renal, 47.2%; in the experiment on A498 renal, 56.9%; in the experiment with CCRF-CEM leukemia, 13%; in the experiment on MOLT-4 leukemia, 33.9%.

Regarding `Cc1ccc2c(c1)C(=O)c1c-2c(OCCCN(C)C)nc2ccccc12`, the growth in the experiment with HCT-15 colon is -17.8% (active); in the experiment with HT29 colon, -33% (active); in the experiment on SNB-75 CNS it was 38.5%; in the experiment with U251 CNS, 4.38% (active); in the experiment with PC-3 prostate, 18.6%; in the experiment with SK-MEL-5 melanoma, 28.5%. Besides, the growth was -66% (active) in the experiment with UACC-62 melanoma; -54% (active) in the experiment with SK-MEL-28 melanoma; 44.7% in the experiment with SK-MEL-2 melanoma; 28.4% in the experiment with EKVX NSCLC; 19.4% in the experiment on SN12C renal; 3.12% (active) with UO-31 renal. Further, the growth in the experiment with TK-10 renal was 37.2%; in the experiment with ACHN renal, -6.51% (active); in the experiment on CAKI-1 renal, 24.2%; with A498 renal, 33.3%; in the experiment with CCRF-CEM leukemia, 19.3%; in the experiment on MOLT-4 leukemia it was -10.5% (active).

Consider `CCCCN(CCCC)CCC(C)(O)c1cc2ccccc2c2ccccc12` (stereo not given), for which the growth with HCT-15 colon was 82.2%; in the experiment with HT29 colon it was 39.7%; in the experiment with SNB-75 CNS, 106%; in the experiment with U251 CNS it was 86.3%; in the experiment on PC-3 prostate, 47.5%; in the experiment with SK-MEL-5 melanoma it was 102%. In addition, the growth in the experiment with LOX IMVI melanoma was 45.7%; in the experiment on SK-MEL-28 melanoma, 121%; in the experiment with SK-MEL-2 melanoma it was 122%; with EKVX NSCLC, 103%; in the experiment with UO-31 renal, 50.9%; in the experiment on TK-10 renal it was 104%. The growth is 96.9% with ACHN renal; 87.9% in the experiment on CAKI-1 renal; 83.1% in the experiment on A498 renal; 42.4% in the experiment with CCRF-CEM leukemia; 37.5% in the experiment with MOLT-4 leukemia.

On to `CCCCCC(=O)Oc1ccc(/C(=C(\C)c2ccccc2)c2ccc(OCCN(CC)CC)cc2)cc1`, for which the growth with HCT-15 colon is 38.6%; with HT29 colon, 4.26% (active); in the experiment with SNB-19 CNS, 85.3%; in the experiment with U251 CNS, 52.1%; in the experiment with PC-3 prostate it was 55.7%; in the experiment on SK-MEL-5 melanoma, 54.4%. For the same molecule, the growth was 57.4% in the experiment on UACC-62 melanoma; 68.8% in the experiment with LOX IMVI melanoma; 53% in the experiment with SK-MEL-28 melanoma; 87.6% in the experiment on SK-MEL-2 melanoma; 92.5% with EKVX NSCLC; 79.8% in the experiment with SN12C renal. The growth in the experiment on UO-31 renal is 48.4%; with TK-10 renal, 74.6%; in the experiment on ACHN renal, 87.9%; with CAKI-1 renal, 99.7%; in the experiment with A498 renal it was 84.8%; in the experiment with CCRF-CEM leukemia, 63.9%. Moreover, in the experiment on MOLT-4 leukemia, the growth is 46.1%.

On to `COc1cc(C#N)cc(OC)c1OCCN(CCOc1c(OC)cc(C#N)cc1OC)S(=O)(=O)c1ccc(C)cc1`, for which the growth in the experiment on HCT-15 colon is 108%; in the experiment with HT29 colon it was 111%; with SNB-75 CNS, 92.7%; with U251 CNS it was 103%; in the experiment with SK-MEL-5 melanoma, 61.8%; in the experiment with UACC-62 melanoma, 96.8%. Further, the growth with LOX IMVI melanoma was 93.1%; in the experiment on SK-MEL-28 melanoma, 118%; with SK-MEL-2 melanoma, 75%; in the experiment on EKVX NSCLC, 108%; in the experiment on SN12C renal, 111%; with UO-31 renal, 45.5%. Further, the growth is 140% with TK-10 renal; 97.5% in the experiment with ACHN renal; 109% with CAKI-1 renal; 107% with A498 renal; 103% with CCRF-CEM leukemia; 97.6% in the experiment with MOLT-4 leukemia.

In the case of `Nc1c(C(=O)Nc2ccccc2)sc2nc3c(cc12)CN(CCc1ccccc1)CC3`, the growth in the experiment with HCT-15 colon is 107%; in the experiment on HT29 colon, 104%; with SNB-19 CNS, 95.4%; in the experiment on U251 CNS, 91.3%; in the experiment on PC-3 prostate it was 88.1%; with SK-MEL-5 melanoma, 92.9%. The growth with UACC-62 melanoma is 86.4%; in the experiment on LOX IMVI melanoma, 87.5%; in the experiment with SK-MEL-28 melanoma, 106%; in the experiment with SK-MEL-2 melanoma, 105%; in the experiment with EKVX NSCLC, 88.3%; with SN12C renal, 89.4%. The growth is 80.3% with UO-31 renal; 113% in the experiment with TK-10 renal; 95.3% in the experiment on ACHN renal; 86.9% in the experiment on CAKI-1 renal; 91.3% with A498 renal; 104% in the experiment with CCRF-CEM leukemia. For the same molecule, the growth in the experiment with MOLT-4 leukemia is 104%.

Turning to `Cc1ccc2c(c1)C(=O)/C(=C/c1ccc(OCC(=O)c3ccccc3)cc1)O2`, the growth with HCT-15 colon was 75.3%; with HT29 colon it was 101%; in the experiment on SNB-75 CNS, 109%; with U251 CNS it was 99.1%; in the experiment on SK-MEL-5 melanoma it was 86.9%; with UACC-62 melanoma, 63.8%. For the same molecule, the growth in the experiment on LOX IMVI melanoma was 102%; in the experiment with SK-MEL-28 melanoma, 112%; in the experiment with SK-MEL-2 melanoma it was 77.8%; in the experiment with EKVX NSCLC, 90.2%; in the experiment with SN12C renal it was 98.6%; in the experiment on TK-10 renal it was 127%. Further, the growth is 100% with ACHN renal; 103% with CAKI-1 renal; 98.3% in the experiment with A498 renal; 151% with CCRF-CEM leukemia; 33.2% with MOLT-4 leukemia.

Take `COc1cccc(-c2nc3sccn3c2-c2ccnc(NCCCNS(=O)(=O)c3ccccc3)c2)c1`: the growth is 27.6% in the experiment with HCT-15 colon; 41.6% in the experiment with HT29 colon; 68.7% in the experiment with SNB-19 CNS; 65.4% in the experiment with U251 CNS; 15.9% with PC-3 prostate; -29.8% (active) with SK-MEL-5 melanoma. Moreover, the growth with UACC-62 melanoma was -27.7% (active); in the experiment on LOX IMVI melanoma, 35.1%; in the experiment on SK-MEL-28 melanoma it was 66.8%; in the experiment on SK-MEL-2 melanoma, 27.4%; in the experiment on EKVX NSCLC, 42.7%; in the experiment with SN12C renal, 31.4%. In addition, the growth in the experiment with UO-31 renal is 9.36% (active); with TK-10 renal, 88.2%; in the experiment on ACHN renal it was 26.9%; with CAKI-1 renal it was 27.8%; in the experiment on A498 renal, 57.9%; in the experiment on CCRF-CEM leukemia it was 12.3%. In the experiment with MOLT-4 leukemia, the growth is 14.1%.

For the origin of these results see PubChem BioAssay (NCI).
